Assay [1] concerns the target Retinoic acid receptor RXR-alpha (Homo sapiens) (UniProt P19793). In words: qHTS assay to identify small molecule agonists of the RXR signaling pathway (AID 1159527; calls by dose curve; also: nearly all actives have a fitted effect of over 35% in size). The gist of the method: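 Cells plated at 2,000/well, rested 5 hr at 37 C, pin-dosed with DMSO compound solutions, incubated 16 hr, then loaded with B/G FRET substrate for 2 hr at RT before dual-emission fluorescence reading.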

The nature of assay [2]: qHTS assay to identify small molecule agonists of the RXR signaling pathway - cell viability counter screen (AID 1159529).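 Also: HEK 293T cells carrying an RXR-alpha UAS beta-lactamase reporter; nearly all actives have a fitted effect of over 50% in size.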 The gist of the method:
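Steps: seed RXR-alpha-UAS-bla HEK 293T cells in assay medium containing 2% charcoal-stripped FBS; incubate 5 hr; add compounds in DMSO; incubate 16 hr at 37 C; after the bla read, add CellTiter-Glo and read luminescence at 30 min.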

Assay [3] can be described thus: qHTS assay to identify small molecule antagonists of the retinoic acid receptor (RAR) signaling pathway (AID 1159552; also: nearly all actives have a fitted effect of over 50% in size). The gist of the method:
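Retinol at 1 uM final stimulated RARE-luciferase expression in C3RL4 cells exposed to test compounds for 6 hr at 37 C. Reduced luminescence, read 30 min after detection reagent, indicated pathway antagonism.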

Assay [4] is described as follows: qHTS assay to identify small molecule agonists of the retinoic acid receptor (RAR) signaling pathway (AID 1159553). As to conditions: C3RL4 RARE luciferase reporter, agonist, 6 h; activation: at 73.3 µM (top of the series). In a few lines: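 C3RL4 RARE-luciferase cells were seeded at 1,000/well and grown overnight at 37 C, then exposed to compounds for 6 hr at 37 C, 5% CO2. Luciferase reagent was added and luminescence was read after 30 min at room temperature.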

Assay [5] in a line: qHTS assay to identify small molecule antagonists of the estrogen related receptor (ERR) signaling pathway from Tox21 library - cell viability counter screen (AID 1224834). Also: nearly all actives have a fitted effect of over 30% in size. The gist of the method: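 ERR reporter cells, 2,000 per well, rested 6 h, then exposed to compound in DMSO for 17.5 hours at 37 C. Viability read as fluorescence after 30 min with CellTiter-Fluor.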
The target of assay [6] is Luciferin 4-monooxygenase (Photinus pyralis) (UniProt P08659). Briefly: qHTS assay to identify small molecule inhibitors of firefly luciferase (AID 1224835). Also: nearly all actives have a fitted effect of over 25% in size. Also: potency is read from the fitted curve at half-maximal effect. In a few lines: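 Quantitative HTS format; KM concentrations of both substrates. Purified P. pyralis FLuc activity quantified from luminescence images.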
Chain of Luciferin 4-monooxygenase (Photinus pyralis) (P08659 whole entry, looked up): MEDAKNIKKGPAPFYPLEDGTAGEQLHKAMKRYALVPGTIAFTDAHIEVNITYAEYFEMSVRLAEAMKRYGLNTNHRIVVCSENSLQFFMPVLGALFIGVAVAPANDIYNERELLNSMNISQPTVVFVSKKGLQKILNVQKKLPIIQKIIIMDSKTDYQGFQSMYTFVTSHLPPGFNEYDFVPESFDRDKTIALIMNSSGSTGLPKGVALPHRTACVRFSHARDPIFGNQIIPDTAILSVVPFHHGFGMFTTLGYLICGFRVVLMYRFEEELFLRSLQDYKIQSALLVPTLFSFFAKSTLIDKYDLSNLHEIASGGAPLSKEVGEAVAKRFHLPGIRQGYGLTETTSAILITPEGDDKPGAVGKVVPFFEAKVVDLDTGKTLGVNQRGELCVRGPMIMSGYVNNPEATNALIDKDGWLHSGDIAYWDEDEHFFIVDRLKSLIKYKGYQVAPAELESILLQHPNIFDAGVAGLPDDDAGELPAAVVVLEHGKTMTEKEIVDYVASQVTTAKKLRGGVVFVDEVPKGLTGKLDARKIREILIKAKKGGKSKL
Assay [7] can be described thus: qHTS assay to identify small molecule antagonists of the constitutive androstane receptor (CAR) signaling pathway - cell viability counter screen (AID 1224837). Also: nearly all actives have a fitted effect of over 45% in size. In a few lines: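 HepG2 cells stably carrying hCAR and CYP2B6-2.2kb reporter, stimulated with 50 nM CITCO and compounds at 15 concentrations for 23 h at 37 C. Viability measured by CellTiter-Fluor fluorescence.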

Assay [8] is described as follows: qHTS assay to identify small molecule antagonists of the estrogen related receptor signaling pathway with the pleiotropic PPARgamma coactivator (PGC) from Tox21 10K library - cell viability counter screen (AID 1224840; active = well fitted cell-killing curve with a large enough effect in the repeat runs, not every such curve was filed as active; also: nearly all actives have a fitted effect of over 40% in size). In a few lines:
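PGC/ERR cells (2,000/well) plated 6 h, then compound-treated for 17.5 h at 37 C. Viability measured by CellTiter-Fluor fluorescence after 30 min at 37 C, multiplexed with the pathway assay.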

The nature of assay [9]: qHTS assay to identify small molecule agonists of the estrogen related receptor signaling pathway with the pleiotropic PPARgamma coactivator (PGC) from Tox21 10K library (AID 1224842). Also: nearly all actives have a fitted effect of over 15% in size. In a few lines: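 PGC/ERR reporter cells (NTP line) were seeded 2,000 per well, rested 6 h at 37 C/5% CO2, then pin-dosed with compounds in DMSO for 18 h at 37 C; luciferase read by One-Glo luminescence after 30 min at room temperature.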

A short description of assay [10]: qHTS assay to identify small molecule agonists of the hypoxia (HIF-1) signaling pathway - cell viability counter screen (AID 1224844; calls by dose curve; also: nearly all actives have a fitted effect of over 50% in size). The gist of the method: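 HRE-bla ME-180 cells, 2,000/well in 0.5% dialyzed FBS medium, treated 17 h at 37C with compounds. Viability read in the same wells as the bla reporter, by CellTiter-Glo luminescence after 30 min at room temperature.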

Assay [11] is described as follows: qHTS assay to identify small molecule agonists of H2AX (AID 1224845; active = well fitted activation curve with a large enough effect in the signal ratio in the repeat runs, not every such curve was filed as active; the % refers to the signal ratio). The gist of the method: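 Wild-type CHO-K1 cells plated overnight, then exposed 3 hr at 37C to compounds at 15 concentrations (0.76% DMSO). Lysed, then HTRF anti-pH2AX(S139)-cryptate/anti-H2AX-d2 detection after 24 hr at room temperature; emissions 665 and 620 nm.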
Assay [12] in a line: qHTS assay to identify small molecule agonists of the hypoxia (HIF-1) signaling pathway (AID 1224846; active = well fitted activation curve with a large enough effect in the signal ratio in the repeat runs, not every such curve was filed as active; the % refers to the signal ratio). In a few lines:
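HRE-bla ME-180 beta-lactamase reporter cells in medium with 0.5% dialyzed FBS, pre-incubated 5 h then exposed to compounds 17 h at 37C, 5% CO2; reporter induction read with CCF4-AM FRET substrate.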

Assay [13] can be described thus: qHTS assay to identify small molecule agonists of H2AX - cell viability counter screen (AID 1224847; calls by dose curve; also: top concentration of the series differs between compounds; nearly all actives have a fitted effect of over 30% in size). The gist of the method:
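Cytotoxicity counter screen in wild-type CHO-K1 cells: a 3 hr compound treatment at 37C across 15 concentrations, followed by CellTiter-Glo luminescence to gauge viable cells.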

Assay [14] can be described thus: qHTS assay to identify small molecule antagonists of the estrogen related receptor (ERR) signaling pathway from Tox21 library (AID 1224848). Also: nearly all actives have a fitted effect of over 50% in size. The gist of the method: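 Screening used an ERR reporter line supplied by NTP, exposed for 18 h at 37 C to library compounds delivered in DMSO. Signal was luciferase luminescence developed with ONE-Glo at room temperature for 30 min.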

Assay [15] in a line: qHTS assay to identify small molecule agonists of the constitutive androstane receptor (CAR) signaling pathway - cell viability counter screen (AID 1224836). Also: nearly all actives have a fitted effect of over 45% in size. In a few lines: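 Cells were seeded and incubated 4 hrs. Compounds were added across 15 concentrations together with PK11195 at 0.75 uM final. Plates were incubated 23 hrs at 37 C. CellTiter-Fluor was added and fluorescence measured.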

For assay [16], the target named is Thyrotropin receptor (Homo sapiens) (UniProt P16473). Briefly: qHTS assay to identify small molecule agonists of the thyroid stimulating hormone receptor (TSHR) signaling pathway (AID 1224843; calls by dose curve; also: nearly all actives have a fitted effect of over 45% in size). The gist of the method: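 Cell line HEK293 with TSHR; density 800/well. Exposure 30 min RT. Readout HTRF cAMP (cAMP-d2/anti-cAMP-cryptate), 1 h RT before reading.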
Chain of Thyrotropin receptor (Homo sapiens) (P16473 whole entry, looked up): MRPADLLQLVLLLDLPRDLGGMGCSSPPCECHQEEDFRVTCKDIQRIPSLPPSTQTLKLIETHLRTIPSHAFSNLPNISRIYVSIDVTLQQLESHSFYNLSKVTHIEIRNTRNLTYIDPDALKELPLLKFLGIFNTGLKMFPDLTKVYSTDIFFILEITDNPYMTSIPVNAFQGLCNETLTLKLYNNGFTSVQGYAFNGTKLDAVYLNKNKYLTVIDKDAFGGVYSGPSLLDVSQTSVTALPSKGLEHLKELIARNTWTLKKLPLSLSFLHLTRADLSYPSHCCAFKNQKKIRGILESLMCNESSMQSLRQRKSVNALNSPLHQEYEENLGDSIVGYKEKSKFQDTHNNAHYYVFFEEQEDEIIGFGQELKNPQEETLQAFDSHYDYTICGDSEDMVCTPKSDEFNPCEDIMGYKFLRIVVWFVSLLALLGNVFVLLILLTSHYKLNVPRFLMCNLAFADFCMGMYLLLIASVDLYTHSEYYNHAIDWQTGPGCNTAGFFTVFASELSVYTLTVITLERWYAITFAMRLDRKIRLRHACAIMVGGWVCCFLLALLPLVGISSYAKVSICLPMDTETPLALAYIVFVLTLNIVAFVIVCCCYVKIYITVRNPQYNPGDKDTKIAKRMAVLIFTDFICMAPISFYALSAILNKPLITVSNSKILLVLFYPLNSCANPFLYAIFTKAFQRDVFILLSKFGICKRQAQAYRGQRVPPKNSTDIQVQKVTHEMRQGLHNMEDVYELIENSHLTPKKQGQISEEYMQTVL
A short description of assay [17]: qHTS assay to identify small molecule antagonists of the retinoid acid receptor (RAR) signaling pathway - cell viability counter screen (AID 1159551). Also: nearly all actives have a fitted effect of over 35% in size. The gist of the method: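 C3RL4 RARE-luciferase cells, 1,000/well, incubated overnight, then dosed with compound plus 1 uM retinol (final). After 6 hr at 37 C, viability read by CellTiter-Glo ATP luminescence following 30 min at room temperature.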

Assay [18] in a line: qHTS assay to identify small molecule antagonists of the estrogen related receptor signaling pathway with the pleiotropic PPARgamma coactivator (PGC) from Tox21 10K library (AID 1224841; call rule not given here). In a few lines:
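PGC/ERR cell line, 2,000 cells/well, pre-incubated 6 hours at 37 C, then exposed to compounds for 18 hours at 37 C; luciferase read with One-Glo luminescence after 30 min at room temperature.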

In assay [19] the target is Nuclear receptor subfamily 1 group I member 3 (Homo sapiens) (UniProt Q14994). Briefly: qHTS assay to identify small molecule antagonists of the constitutive androstane receptor (CAR) signaling pathway (AID 1224838). Also: nearly all actives have a fitted effect of over 40% in size. In a few lines: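 HepG2 cells stably carrying hCAR and a CYP2B6-2.2kb luciferase reporter, seeded 4 hrs before compound (15 concentrations). Stimulated with 50 nM CITCO for 24 hr at 37 C. ONE-Glo luminescence read after 30 min at room temperature.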
Chain of Nuclear receptor subfamily 1 group I member 3 (Homo sapiens) (Q14994 whole entry, looked up): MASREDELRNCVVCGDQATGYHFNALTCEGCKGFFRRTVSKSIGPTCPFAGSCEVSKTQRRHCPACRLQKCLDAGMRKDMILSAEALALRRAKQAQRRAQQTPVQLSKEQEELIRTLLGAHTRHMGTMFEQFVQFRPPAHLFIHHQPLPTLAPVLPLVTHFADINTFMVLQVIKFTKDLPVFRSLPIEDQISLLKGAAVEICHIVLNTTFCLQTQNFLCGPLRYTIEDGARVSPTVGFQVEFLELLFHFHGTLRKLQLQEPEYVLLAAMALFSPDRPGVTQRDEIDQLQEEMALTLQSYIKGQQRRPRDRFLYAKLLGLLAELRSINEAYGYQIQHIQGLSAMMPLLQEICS

Assay [20] has the same target. In words: qHTS assay to identify small molecule agonists of the constitutive androstane receptor (CAR) signaling pathway (AID 1224839). Also: nearly all actives have a fitted effect of over 15% in size. The gist of the method:
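Cells were plated and incubated 4 hrs, then dosed with compounds at 15 concentrations. PK11195 was added to 0.75 uM final. After 24 hrs at 37 C, luciferase luminescence was measured.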

SMILES strings stand for the structures. Records with an inconclusive call do not appear. Unmarked numbers belong to inactive results. Active and inactive are the calls of the source. Unless noted, calls follow the shape of the dose curve; as a rule, active = well fitted curve in the direction sought with a large enough effect in the repeat runs; inconclusive = weak or mixed curves; inactive = no such curve, though single readings can be large; an effect the other way counts as inactive or inconclusive.

Chain of Retinoic acid receptor RXR-alpha (Homo sapiens) (P19793 whole entry, looked up): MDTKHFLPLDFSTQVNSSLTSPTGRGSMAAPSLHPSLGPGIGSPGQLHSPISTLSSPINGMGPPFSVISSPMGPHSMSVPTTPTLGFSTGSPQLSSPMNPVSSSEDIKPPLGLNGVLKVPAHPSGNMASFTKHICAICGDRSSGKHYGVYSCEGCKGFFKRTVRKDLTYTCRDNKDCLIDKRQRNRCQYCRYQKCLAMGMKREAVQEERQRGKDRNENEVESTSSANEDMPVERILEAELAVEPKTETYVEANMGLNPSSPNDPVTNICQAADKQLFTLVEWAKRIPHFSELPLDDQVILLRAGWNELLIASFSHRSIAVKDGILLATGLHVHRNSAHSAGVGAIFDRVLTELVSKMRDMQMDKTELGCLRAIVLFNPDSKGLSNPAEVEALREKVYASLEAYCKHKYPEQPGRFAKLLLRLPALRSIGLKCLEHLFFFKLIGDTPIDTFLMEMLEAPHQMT

For the molecule `CC(C)COC(=O)COc1ccc(Cl)cc1Cl`, the Potency result in [1], in [3], in [4], in [5], in [7] and in [13] was “inactive” throughout. Also, the Potency result in assay [14] was “inactive”. Further, the molecule was called inactive in assay [2], in assay [8], in assay [9], in [10], in assay [11] and in assay [12]. Also, the Potency in assay [6] is 11.2 µM (active).

On to `O=CN1CCOCC1`, for which the Potency entry in assay [1], in assay [3], in [4], in [5], in assay [6] and in [7] was “inactive” in each case. In addition, the Potency result in assay [13] and in assay [14] was “inactive” throughout. Further, the outcome in [2], in [15], in [8], in assay [9], in assay [16] and in [10] was inactive. Further, the molecule was classed as inactive in [11] and in [12].

For `CCOC(=O)CCc1ccccc1`, the Potency entry in assay [1], in assay [3], in assay [4], in assay [5], in assay [6] and in [7] was “inactive” throughout. Moreover, the Potency entry in [13] is “inactive”. In addition, the outcome in [2], in assay [15], in assay [8], in assay [16], in assay [10] and in assay [11] was inactive. In [12], the result was inactive.

For the molecule `COc1cc(C=O)ccc1OC(=O)C(C)C`, the Potency result in assay [1], in assay [3], in assay [4], in [5], in assay [6] and in assay [7] was “inactive” in each case. Also, the Potency result in [14] is “inactive”. Besides, the molecule was classed as inactive in assay [2], in assay [15], in [9], in assay [16], in [10] and in [11]. For the same molecule, the result in assay [12] was inactive.

In the case of `COCCOCCOCCOC`, the Potency result in assay [1], in [3], in [4], in assay [5], in assay [6] and in assay [7] was “inactive” each time. The Potency result in assay [13] was “inactive”. Besides, the molecule was classed as inactive in assay [2], in assay [10], in [11] and in assay [12].

In the case of `C=C(C)[C@@H]1CC[C@@H](C)C[C@@H]1O`, the Potency result in assay [1], in [5], in assay [6], in [7] and in assay [13] was “inactive” throughout. For the same molecule, the call in assay [2], in [17], in [15], in assay [8], in [16] and in assay [10] was inactive. For the same molecule, the outcome in assay [11] and in [12] was inactive.

As to `O=C(Oc1ccccc1C(=O)O)c1ccccc1O`, the Potency entry in assay [1], in assay [4], in [5], in [6], in assay [7] and in assay [18] was “inactive” throughout. Moreover, in assay [14], the Potency entry is “inactive”. Also, the molecule was classed as inactive in assay [2], in [17], in [8], in assay [9], in assay [16] and in [10]. In addition, the molecule was called inactive in assay [11] and in assay [12].

As to `C=C[Si](C)(C)O[Si](C)(C)C=C`, the Potency result in assay [1], in assay [3], in assay [4], in [6], in assay [7] and in assay [13] was “inactive” each time. The molecule was classed as inactive in assay [2], in [8], in assay [16], in [10], in assay [11] and in assay [12].

With `O=C(O)c1ccccc1C(=O)Nc1ccc(S(=O)(=O)Nc2nccs2)cc1`, the Potency entry in assay [1], in assay [3], in assay [4], in [5], in assay [6] and in [7] was “inactive” each time. Further, the Potency entry in [19], in [20] and in [13] was “inactive” each time. The molecule was called inactive in assay [2], in [15], in assay [8], in assay [10] and in assay [11].

The values above are taken from PubChem BioAssay (Tox21).
